Compound activity: PubChem BioAssay, National Center for Advancing Translational Sciences (NCATS)
Compounds with a hit are over-represented: about 21% of the library has one in this group of screens.
Shiga inhibitor: blocks Shiga toxin action in Vero cells. inhibition, % at 38.7 µM. hit rate 9.2% among 290,000. AID 2315. Vero cells, Shiga toxin protein synthesis inhibition reporter; in the data active = inhibition mostly above about 28%, no sharp cut-off; inactive = mostly below about 43%; note: 0% is about no effect
CHX counter: affects cycloheximide protein synthesis inhibition readout, counter-screen. AID 2314. hit rate 12% among 300,000. cell reporter, cycloheximide protein synthesis inhibition counterscreen. max response, %; in the data active = max response mostly above about 13%, no sharp cut-off; inactive = mostly below about 14%; note: read at 38.3 µM for the half of the compounds with a filed dose; 0% is about no effect
Pf growth 96h: P. falciparum growth inhibition at 96 hours; hit rate 6.9% among 320,000; AID 504834; P. falciparum luciferase reporter growth, 96 h; Potency, µM (series often up to 28.7 µM), for the others: top-dose activity change, negative = inhibition, most hits filed as inhibitors; note: potency is the fitted concentration of half-maximal effect; % is set by controls: 0 for no effect and ±100 for the full control effect
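Delayed-death screen, second-generation endpoint: infected erythrocytes, 2% hematocrit, 0.05% parasitemia final; 96 hours at 37 C, 5% CO2; luciferase detection reagent; luminescence decrease equals reduced growth.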
Pf growth 48h: inhibits P. falciparum growth in the first generation, 48 h; Potency, µM (highest dose often 28.7 µM), for the others: top-dose activity change, negative = inhibition, actives largely listed as inhibitors; AID 504832; hit rate 5.9% among 310,000; P. falciparum luciferase growth in erythrocytes, 48 h; note: potency is the fitted concentration of half-maximal effect; % is set by controls: 0 for no effect and ±100 for the full control effect
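A one-generation exposure of luciferase-tagged malaria parasites in RPMI 1640/Albumax erythrocyte culture, 37 C and 5% CO2. Inhibition is inferred from decreased luminescence after adding detection reagent.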
Sm TGR inh: inhibitors of Schistosoma mansoni thioredoxin glutathione reductase | purified TGR, DTNB reduction, TNB absorbance 405 nm | hit rate 3% among 360,000 | Potency, µM (series often up to 114 µM), without a hit: top-dose activity change, negative = inhibition, hits mostly inhibitors; note: potency is the fitted concentration of half-maximal effect; % is set by controls: 0 for no effect and ±100 for the full control effect; nearly all actives have a fitted effect of over 60% in size
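Kinetic colorimetric format: TGR-catalysed, NADPH-driven DTNB reduction monitored via TNB absorbance. Enzyme dispensed at 20 nM; compound exposure 15 min at room temperature before reaction start.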
NS1 function inh: blocks influenza NS1 protein function | hit rate 0.4% among 270,000 | Potency, µM (highest dose often 46.1 µM), without a hit: at the highest dose activity, positive = more growth; calls by dose curve; note: potency is the fitted concentration of half-maximal effect; actives are rising curves; nearly all actives have a fitted effect of over 50% in size
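In this qHTS, NS1 from influenza A is expressed in budding yeast, where it slows growth. Cells are switched from glucose to 2% galactose medium (pH 6.0, -URA), treated with compound, and growth recovery is read at OD600.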
The depositor's hits bear a star; ? = inconclusive; / = no result shown; + = active, no number; [ ] = dose if it differs, or a comment. Unless noted, calls come from the whole dose curve; as a rule, active = well fitted curve in the direction sought with a large enough effect; inconclusive = small, poorly fitted or top-dose-only effect, or another doubt; inactive = no such curve, though single readings can be large; an effect the other way counts as inactive or inconclusive.

SMILES	Shiga inhibitor	CHX counter	Pf growth 96h	Pf growth 48h	Sm TGR inh	NS1 function inh
COc1ccc(C(=O)Nc2ccncc2)cc1[N+](=O)[O-]	7	5	41%	8.3µM*	2%	25%
O=S(=O)(NCC1CCCO1)c1ccc(Cl)cc1 (stereo unspecified)	-1	-1	6%	14%	-21%	7%
COc1ccc2[nH]c(=O)c(CN(Cc3ccccc3)Cc3nnnn3CC3CCCO3)cc2c1 (stereo unspecified)	-10	0	6%[5.75 µM]	0%	-32%	-28%
COc1cccc(-c2c(C(=O)N/N=C/c3ccc(C)o3)nnn2-c2nonc2N)c1	3	-3	?	?	-12%	-2%
O=C(NCc1ccc2c(c1)OCO2)c1ccccc1	-2	6	22%	13%	3%	/
COc1ccc(-c2ccc(C#N)c(SCC(=O)NC3CC3)n2)cc1OC	9	-2	?	-3%	8%	-1%
CN(Cc1ccccc1)C(=O)c1ccc(NC(=O)Cc2cccc(NC(=O)C3CCCN(C(=O)C4CCCCC4)C3)c2)cc1 (stereo unspecified)	/	/	?	?	-2%	/
COc1ccc(/C=C/C(=O)Oc2ccc(/C=N/NC(=O)c3ccncc3)cc2)cc1	-13	5	-11%	?	7%	22%
S=C(NCc1ccco1)Nc1ccc(Cl)cc1Cl	+	22*	33%	73%	?	-5%
Cc1oc(-c2ccccc2)nc1CS(=O)CC(=O)NC1CCCC1 (stereo unspecified)	3	-2	?	5%	7.9µM*	?
CN1CCc2nc(SCC(=O)Nc3ccc(OC(F)(F)F)cc3)c(C#N)c(-c3cccs3)c2C1	1	5	0%	0%	35µM*	?
O=C(CN1CCCCC1)Nc1ccc(NC(=O)c2ccccc2Cl)cc1Cl	7	-1	15µM*	-9%	-12%	-12%
CC(=O)Nc1ccc(OCc2cccc([N+](=O)[O-])c2)cc1	82*	29*	18%	55%	-1%	-2%
COC(=O)[C@@]1(Cc2ccc(F)cc2)[C@H]2c3cc(C(=O)N(C)C)n(Cc4ccc(OC)c(OC)c4)c3C[C@H]2CN1C(=O)c1ccccc1	-7	-4	5.2µM*	?	-12%	-14%
COc1ccc(NC(=O)c2cc(C(C)=O)n3ccccc23)cc1	/	/	/	/	3%	/
O=C(CCS(=O)(=O)Cc1ccccc1)Nc1ncc([N+](=O)[O-])s1	58*	39*	-6%	36%	-4%	-2%
COc1ccc(NC(=O)C2CCC2)cc1S(=O)(=O)N1CCOCC1	/	/	?	-16%	-2%	/
CCOC(=O)Nc1ccc(OC)c([N+](=O)[O-])c1	-7	6	0%	15µM*	-5%	/
CCOC(=O)[C@@H]1[C@H]2COc3cc(OC)ccc3[C@H]2N2C(=O)N(c3ccc(F)cc3)C(=O)[C@@]12C	-4	1	?	?	10%	16%
Cc1cc(SCC(=O)c2ccccc2)nc(=O)[nH]1	85*	63*	41%	31%	-19%	1%
CC(=O)NCc1ccc(-c2nc3ccccc3s2)cc1	58*	39*	-1%	58%	2%	-3%
COc1ccc(CNC(=O)CN2C(=O)COc3ccc(S(=O)(=O)N4CCCCC4)cc32)cc1	-4	10	41%	30%	-5%	3%
Cc1cc(C)n(-c2nc3ccccc3nc2N2CCN(c3cccc(C)c3C)CC2)n1	/	/	/	/	-3%	/
CC(=O)c1ccc(OCC(O)Cn2nnc3ccccc32)cc1 (stereo unspecified)	69	39*	32%	7.4µM*	0%	-7%
Cc1c(C(=O)N2CCN(C)CC2)oc2ccc(S(=O)(=O)N3CCOCC3)cc12	13	-2	8.3µM*	-21%	1%	-14%
SMILES	Shiga inhibitor	CHX counter	Pf growth 96h	Pf growth 48h	Sm TGR inh	NS1 function inh
CCN(CCn1cccn1)C(=O)c1cccc(OC2CCN(S(C)(=O)=O)CC2)c1	-4	-1	10µM*	88%	11%	10%
CCOc1ccccc1NC(=O)Nc1ccon1	1	1	109%	15%	9%	-8%
CCc1ccc(CNC(=O)c2cnc3sc(N4CCCCC4)nn3c2=O)cc1	/	/	/	/	2%	/
CCn1c(C)nc2cc(C(=O)N=Nc3c(O)[nH]c4c(C)cc(C)cc34)ccc21	8	4	6.6µM*	9.3µM*	7%	11%
Oc1ccc(-c2n[nH]c(C(F)(F)F)c2-c2ccccc2)c(O)c1	-10	0	32%	-17%	2%	5%
Cn1c(-c2ccc(F)cc2)cnc1NCc1ccc(F)cc1	28	6	?	?	-10%	-14%
CCCCCn1c(=O)[nH]c2cc(C(=O)N3CCN(c4ccc(OC)cc4)CC3)ccc2c1=O	/	/	/	/	-8%	/
